Measured values: the supplement of paper PMC4466236
Whole data set: some 33,000 sequences, median “E-score (dimensionless, -0.5 to 0.5)” near -0.058, cut for the highest 2% near 0.35. The entries come from a sample that favours the highest values as a whole.

The sequences below were run on MvaT (assay: PBM 8-mer E-score (mean of HK and ME arrays) (E-score (dimensionless, -0.5 to 0.5)); higher = stronger relative binding preference).
Description: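 Protein binding microarray: GST-tagged full-length MvaT (P. aeruginosa PAO1) bound to two universal double-stranded 60-mer arrays (ME and HK), each with a constant 25-mer primer and a variable 35-mer region covering all 8-mers. The 8-mer E-score (rank-based, range -0.5 to 0.5, >0.45 = specific binding) is the mean of the two arrays.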

Sequence | PBM 8-mer E-score
TGTGCCAA | -0.0753
GATTACAA | 0.188
AAAAACAC | 0.087
AATATTGA | 0.327
ACAATAAG | 0.276
ATCTAATA | 0.321
ACTTTTTC | 0.0911
ACTAAAAT | 0.39
CTAAATAA | 0.365
AACTTACA | 0.33
GGTTAATA | 0.276
TGGTTGAA | -0.0872
TATATCAA | 0.352
TTATTAAA | 0.409
ATTTATAC | 0.383
GATATAGA | 0.206
ACTGGAAT | 0.118
AATCTTGT | 0.0955
GGGTTGAC | -0.213
GCCATCGC | -0.219
ACACAACG | -0.0104
ACATATTA | 0.44
GATAATCA | 0.176
AAAGACCC | -0.224
TAATTTGA | 0.201

Sequence | PBM 8-mer E-score
AACGCTTA | 0.0532
CCTAATTC | 0.0847
ACTGTGAC | 0.0208
CTATTACA | 0.267
AGACGCGA | 0.0502
ATTTAAAA | 0.377
ATATGTAC | 0.368
AAGTATAT | 0.399
ATAGCAGC | 0.0386
ATAACATC | 0.302
ATCGAATC | -0.0636
AAACAATC | 0.06
ACGGGCCG | -0.277
AATACTAC | 0.271
ACATTAAC | 0.345
CTTGGCCC | -0.249
ACTAATAA | 0.399
CAATATCC | 0.127
GAATAATC | 0.188
TTCATAAA | 0.238
CTTGTCGC | -0.147
CCAATAAA | 0.302
AGTATAAG | 0.272
CATATAAA | 0.365
AATCATAA | 0.306

Sequence | PBM 8-mer E-score
TTGTTAAA | 0.346
ATGTAAAT | 0.327
AGGATAAG | 0.0764
ATACTCAT | 0.175
AGCTTGCG | -0.227
CCGCGGCG | -0.0831
CATAACTA | 0.286
GCTCGCAA | -0.107
CTAGAGAG | -0.241
AAATACAT | 0.33
ATCGACAC | -0.0169
CAGAAGGC | -0.229
AAAGTTTA | 0.353
GTGTAATA | 0.342
ACCACATC | -0.0359
AATATAAG | 0.351
AACGTAGT | 0.000134
CCAATTAA | 0.306
TAGGAAAA | 0.015
AGATTATC | 0.255
CGTAATAA | 0.398
ATTATGAA | 0.269
TAAAAATA | 0.3
ACCTCTAC | -0.178
CGCTATTA | 0.18

Sequence | PBM 8-mer E-score
CGATAGCC | -0.14
ATAGTATG | 0.21
ATTATAAG | 0.432
CGCTTAGA | -0.0246
CACTTAGC | -0.0629
GAATATGC | 0.119
ATGGCACA | -0.0727
ATACAATC | 0.18
CAGTATAA | 0.267
CCTGCTCG | -0.298
AAAGTTAC | 0.212
GACCCTAC | -0.272
ATCGTATA | 0.115
AATAAGAA | 0.318
AATAATTG | 0.372
AATATTTG | 0.349
CTGATGCC | -0.231
TACCAAGA | -0.0377
AATTAATG | 0.359
GAACAATA | 0.267
AACCATAT | 0.254
AAACATAT | 0.361
CAATAAAG | 0.252
ACAGTTAT | 0.305
AGGGTACC | -0.343

Sequence | PBM 8-mer E-score
CAATATAG | 0.331
CAACGGCG | -0.221
GAGTATAA | 0.273
AGTTAAAG | 0.209
AAAATAAA | 0.409
GTTTATGA | 0.208
TTTATAAA | 0.411
GATTATAC | 0.223
AGCGTCAT | -0.205
CGGGACAG | -0.151
ATGTTGGA | 0.125
TATTACAA | 0.351
CCGTGCGA | -0.193
ATTATCAA | 0.321
AAAAATTA | 0.275
GTGTTAAA | 0.177
CGGTACCG | -0.0831
AACTTATA | 0.415
GACAAATC | -0.0221
GTATAACA | 0.3
GATATTAA | 0.438
ATAACTTC | 0.351
AGATATCC | -0.0391
AATGTTAT | 0.372
AGTGATCG | -0.118

Sequence | PBM 8-mer E-score
CGCCCAAC | -0.0513
GTATATGA | 0.245
CCAAATTA | 0.228
CTATTTGA | 0.229
ATCTTGCC | 0.0286
GCATACTA | 0.186
GCAATTTA | 0.307
ACTTAAAT | 0.331
GAGCCGAC | -0.262
ATTAGCCC | 0.0535
ACTTCTGC | 0.0207
GAGGGTGC | -0.16
ATTTAAAG | 0.354
AGCTGAGC | -0.262
AAAACCGC | 0.058
CCTACAGC | -0.247
AACTTTAG | 0.211
AGATTAAT | 0.379
ACAAATTG | 0.137
AGTTATTG | 0.312
AAAATAAC | 0.378
AAAGCTCC | -0.295
CATAACAA | 0.0795
AATATCAC | 0.407
TTAAGAAA | 0.242

Sequence | PBM 8-mer E-score
CCAAATCC | -0.193
AGATATAT | 0.46
GAGCACGA | -0.273
CCTCAACC | -0.226
ACTATTCT | 0.208
GGTCGAAC | -0.0987
ACCGTAGA | -0.0538
ATGATCAC | -0.0926
CAAAGATG | 0.0517
GGATATAC | 0.208
ACCCAATC | -0.0955
CGATATAC | 0.219
AACTTAAG | 0.333
ACAAATGC | 0.0069
AATACATC | 0.173
GTGCAAAC | 0.0651
AACAATAC | 0.254
GAATAATA | 0.446
GCCGAACC | -0.115
TGTATACA | 0.351
CCACGCGC | -0.112
TGTTTTAA | 0.302
GCCGACTA | -0.209
AATTAGGG | 0.137
CAGTGGAC | 0.0119

Sequence | PBM 8-mer E-score
CTGATAGC | -0.222
ATTATAAC | 0.415
CGGCACAC | -0.0132
AATTGGTG | 0.0491
CCGGCTAC | -0.217
CATAATGA | 0.233
ATCTAATC | 0.167
AACATATT | 0.392
CGGAGAGA | -0.145
ATCTTTAG | 0.14
ACTAACTA | 0.381
GAATATAC | 0.298
AATTCTAC | 0.188
CGTCTCAG | -0.227
ATTATCTA | 0.269
CTTTAAAG | 0.25
GAGATATA | 0.303
CTTCTTTC | 0.015
AAAGTTGT | 0.264
CTATAGAA | 0.103
ACTAATAG | 0.199
CTAGCCTA | -0.138
AAACTATA | 0.334
CTGGCAAC | 0.0118
AATAATTA | 0.463

Sequence | PBM 8-mer E-score
AATTAAAC | 0.382
AAGATATG | 0.136
ATACATTA | 0.39
CGATTTAA | 0.238
TAAATGTA | 0.359
TACATTAA | 0.38
CAGGAGAG | -0.196
AACGGACA | -0.037
ACGCTCTC | -0.273
CGATGGTC | -0.364
CTTTAAAC | 0.229
AAAGTGAT | 0.155
CGGTAAGC | -0.0976
AGCGCCTA | -0.16
AAAAAGAG | 0.0446
CAATTAGA | 0.202
GAATTAAA | 0.385
CATATGTA | 0.252
CAAATATG | 0.264
CATAATTA | 0.421
ATATATCG | 0.442
CGCTTGCC | -0.327
ACTTTTAC | 0.211
AATTTATC | 0.276
GAATGGGC | -0.16

Sequence | PBM 8-mer E-score
GGATAAGA | 0.0379
CATTTAAG | 0.287
CTACTATA | 0.292
ATTTACGA | 0.167
AAAAATAT | 0.377
CACCGGTG | -0.153
GTTTATAA | 0.383
GCCTAGCC | -0.187
GCATAATA | 0.339
GTTATAAA | 0.345
ACTATACT | 0.228
GATTTAGA | 0.0137
ATAATTAA | 0.456
AGAATTTC | 0.122
CTCAATAA | 0.307
AAGCTTTA | 0.0937
CCTAACCG | -0.115
CCTTATTC | 0.189
ATATGTAA | 0.309
CATAGTTA | 0.178
ATCTGCAT | 0.0581
GCATACCC | 0.0205
CAGGTGAG | -0.208
ATATAATG | 0.402
GCACTTCA | -0.102

Sequence | PBM 8-mer E-score
CAGATTAA | 0.137
AATTCACA | 0.206
CACTCCTG | -0.121
CCAAGTTC | 0.0376
GTCATATA | 0.282
ATAAAAGG | 0.119
TAATTCTA | 0.278
TAAAGGAA | 0.0516
ATCTTCAA | 0.0478
CATTAAAC | 0.334
GTGTGGTA | 0.118
CCTATTAG | 0.0715
GAAAGTTA | 0.346
ACCCTTTC | -0.289
GTAATACA | 0.295
GAGATTAA | 0.232
GTCATAAC | 0.0325
GCCGAGAA | -0.0283
AATTAATT | 0.469
ACTCAGAT | 0.101
GTACATAA | 0.297
CTCTATTA | 0.267
GACATTAA | 0.222
ATATTACC | 0.293
GTTGTACA | 0.115

Sequence | PBM 8-mer E-score
CTAATGAA | 0.132
GAGGGGAC | -0.373
GAGTACAC | -0.00583
TCTCCTCA | -0.177
CTTATTTA | 0.391
GGATTAAA | 0.232
AATTACAA | 0.367
ATGATCAA | 0.176
GGTATAAA | 0.339
AGACCAAG | -0.0618
ATGAATAG | 0.131
AAAACATA | 0.354
GAAATATA | 0.408
ATGCTCTA | -0.124
AAATGTAG | 0.0975
AATCCGCC | -0.0734
CGTAAATA | 0.236
CCTGGCAG | -0.209
ACCCGTCG | -0.0362
AATATGAC | 0.183
CAATTATA | 0.414
CAATCCAA | -0.0468
ATATACGC | 0.291
ACGGATAT | 0.113
CGCCCCTC | -0.202

Sequence | PBM 8-mer E-score
CGTTAAAA | 0.295
ATTGTTAG | 0.235
CTGGAACA | 0.00992
ACATATGA | 0.179
CCTAAATA | 0.226
ACTCAGTA | 0.118
CCTTTATA | 0.193
AGATCTCG | -0.173
AAGGAGTC | -0.047
AATTAAGG | 0.37
GAATTATC | 0.147
CAGTAGCC | -0.125
TAACTAAA | 0.312
AACAATAT | 0.362
GGCGTGGA | -0.173
ACTATTAC | 0.32
ATAATTAG | 0.429
AATAATGG | 0.372
AGTTTAAG | 0.257
CTATTAGA | 0.208
CTTTAATA | 0.344
TGAATTAA | 0.376
ATTTAACG | 0.255
TAGAGACA | 0.123
AAAATTGT | 0.269

Sequence | PBM 8-mer E-score
AGCTGTCA | -0.156
AATAAAAG | 0.309
GATTATCA | 0.193
AGAATAAT | 0.411
AAATATCT | 0.277
ACTTATGG | 0.206
GGTAATAA | 0.335
CTATATAG | 0.388
AGCAGGAA | -0.195
GAAACATA | 0.343
ACAATAAA | 0.356
GCCCGCGA | -0.31
ATTAATGA | 0.363
ATTAAATA | 0.421
CTTTGAAA | 0.141
AAGCGGTG | -0.19
CATTATTC | 0.363
GATATATC | 0.396
ACTTTTAA | 0.383
ATACCGAG | -1.06e-05
ACTATAAT | 0.436
AAATTGCT | 0.214
CGGTTATC | 0.0552
CAGTAATA | 0.273
AGACCTCG | -0.132
